The values below come from PubChem BioAssay AID1851 (National Center for Advancing Translational Sciences (NCATS), 2009).

Where “and” joins values, the source holds several entries; their conditions need not be identical. Equal entries are not always repeated. Out of some 16,000 compounds screened, about 5,800 (36%) were called active. Not shown: some 23% with an inconclusive outcome. Some of the results follow. Unmarked numbers belong to inactive results. Calls come from the whole dose curve; as a rule, active = well fitted curve in the direction sought with a large enough effect; inconclusive = small, poorly fitted or top-dose-only effect, or effect the other way; inactive = no such curve, though single readings can be large or run the other way.
% is set by controls: 0 for no effect and ±100 for the full control effect.

The target in the experiment is Cytochrome P450 2C19 (Homo sapiens) (UniProt P33261). The experiment can be described thus: Cytochrome panel assay with activity outcomes. Particulars: recombinant CYP, pro-luciferin dealkylation, luminescence, p450-cyp2c19; series mostly up to 57.1 µM.
Chain of Cytochrome P450 2C19 (Homo sapiens) (P33261 whole entry, looked up): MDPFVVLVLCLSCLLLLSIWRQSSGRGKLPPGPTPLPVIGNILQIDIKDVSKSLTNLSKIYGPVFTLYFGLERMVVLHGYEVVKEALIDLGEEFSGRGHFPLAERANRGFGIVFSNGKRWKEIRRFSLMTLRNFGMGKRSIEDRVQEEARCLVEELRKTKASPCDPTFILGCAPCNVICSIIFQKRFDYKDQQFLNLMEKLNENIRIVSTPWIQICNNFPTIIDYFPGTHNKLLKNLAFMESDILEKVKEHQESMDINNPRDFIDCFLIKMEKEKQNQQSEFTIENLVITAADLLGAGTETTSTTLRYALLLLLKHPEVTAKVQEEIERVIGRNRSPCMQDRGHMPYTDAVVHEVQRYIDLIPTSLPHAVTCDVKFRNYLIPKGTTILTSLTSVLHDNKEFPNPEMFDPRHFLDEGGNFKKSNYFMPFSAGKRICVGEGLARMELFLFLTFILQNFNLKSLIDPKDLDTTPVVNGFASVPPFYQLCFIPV
With `CCOC(=O)N1CCN(C(=O)C(CC)n2nc(C)c3sc4ccccc4c3c2=O)CC1` (stereo unspecified), the concentration at half-maximal activity (AC50) was 20 µM (active). On to `O=C(COc1ccccc1-c1ccccc1)N/N=C/c1cccc2ccccc12`, for which the AC50 was 2.24 µM (active).

As to `CO[C@H]1C=CO[C@]2(C)Oc3c(C)c(O)c4c(O)c(c5c(c4c3C2=O)NC2(CCN(CC(C)C)CC2)N=5)=NC(=O)C(C)=CC=C[C@@H](C)[C@@H](O)[C@@H](C)[C@@H](O)[C@@H](C)[C@@H](OC(C)=O)[C@@H]1C`, the activity, negative = inhibition is -33.7% [at 25.6 µM].

Consider `Cc1ccc(N(C(C)C(=O)Nc2cc(Cl)ccc2Oc2ccccc2)S(C)(=O)=O)cc1` (stereo unspecified), for which the concentration at half-maximal activity (AC50) is 1.41 µM (active). With `O=C(CN1CCN(c2ccc(Cl)cc2)CC1)Nc1cccc(F)c1`, the AC50 was 5.01 µM (active). With `CCn1c(CNC(=O)COc2ccc(C(C)C)cc2)nnc1SCC(=O)Nc1cc(F)ccc1C`, the AC50 is 28.2 µM (active). As to `CC[C@]1(O)C[C@H]2CN(CCc3c([nH]c4ccccc34)[C@](C(=O)OC)(c3cc4c(cc3OC)N(C=O)[C@H]3[C@@](O)(C(=O)OC)[C@H](OC(C)=O)[C@@]5(CC)C=CCN6CC[C@]43[C@H]65)C2)C1`, the AC50 entry was “inactive”. Turning to `Cc1noc(C)c1C(=O)N1CCC2(CC1)CN(c1ncccn1)C2`, the AC50 result was “inactive”.

On to `CC(=O)Oc1ccccc1C(=O)Oc1ccccc1C(=O)O`, for which the AC50 entry was “inactive”. For `O=C(Nc1cccc(F)c1)N1CC2(CCN(C(=O)c3csnn3)CC2)C1`, the AC50 entry was “inactive”.

For the molecule `O=S(=O)(c1ccc(Br)cc1)N1CCN(S(=O)(=O)c2ccc(Br)cc2)CC1`, the activity, negative = inhibition is -4.78% [at 11.4 µM]. For the molecule `O=C(CNc1cccc(Cl)c1)c1ccc(Cl)cc1`, the AC50 is 2 µM (active). In the case of `CCOC(=O)c1c(C)[nH]c(C)c1C(=O)COC(=O)c1cccc(S(=O)(=O)N(CC)CC)c1`, the AC50 was 0.447 µM (active). As for `COc1cc(OC)cc(C(=O)NC(=S)Nc2ccc(Cl)c(C(=O)O)c2)c1`, the AC50 result was “inactive”. `CCC[C@@H]1C[C@@]1(CCC)C(NC(=O)OCc1ccccc1)c1ccc(-c2ccccc2)cc1` (stereo partly specified): the AC50 was 1.26 µM (active). In the case of `O=C(CSC1CC(=O)N(CC(c2ccccc2)c2ccccc2)C1=O)Nc1ccc(Cl)cc1` (stereo unspecified), the AC50 was 1.58 µM (active). Still for that read-out and setting: to `N#Cc1ccccc1-c1ccc2ncnc(N3CCNCC3)c2c1` belongs “inactive”; to `OC[C@@H]1NC[C@@H](O)[C@@H](O)[C@H]1O`, “inactive”; to `Cc1cccc(NC(=O)Cn2c(=O)oc3ccccc32)c1`, 3.16 µM (active). `CC(=O)c1ccc(S(=O)(=O)NC(=O)NC2CCCCC2)cc1`: the AC50 entry is “inactive”. With `O=C(OC1CCN(c2ncc(C(F)(F)F)cc2Cl)CC1)c1ccccc1`, the half-maximal activity concentration (AC50) was 11.2 µM (active). With `COc1ccc(C(=O)N2CCC3(CC2)CCN(c2ncccn2)CC3)cc1`, the AC50 entry was “inactive”. On the same count and under the same terms, in the case of `O=C(CN1CCN(S(=O)(=O)c2ccccc2)CC1)NC(=O)NCc1ccccc1` it was “inactive”; in that of `COc1ccc(NC(=O)C2(c3ccc(NC(=O)c4ccc(C)cc4)cc3)CCCC2)cc1`, “inactive”; in that of `CC(C)c1nc2oc3ccccc3c(=O)c2c(=O)n1-c1ccccc1`, “inactive”. Take `CO[C@H]1COC(=O)C/C=C\[C@@H](C)COC(=O)[C@@H](CCSC)NC(=O)C/C=C\[C@@H]1C`: the activity, negative = inhibition is -53.8% [at 11.4 µM] and -16.1% [at 11.4 µM]. Turning to `CC1(C)OC(=O)C(=CNc2cccc(O)c2)C(=O)O1`, the AC50 result is “inactive”. Consider `Cc1ccc2nc(SCc3nnc(-c4ccccc4[N+](=O)[O-])o3)c(C#N)cc2c1`, for which the AC50 is 0.794 µM (active).

As for `COc1ccc(CC(=S)N2CCOCC2)cc1OC`, the AC50 is 10 µM (active). Turning to `CN1CCCC2(CCN(C(=O)c3cccn3C)CC2)C1`, the AC50 result was “inactive”. For the molecule `O=S(=O)(/N=C(\Sc1ccccc1)c1ccccc1)c1ccc(Cl)cc1`, the half-maximal activity concentration (AC50) is 15.8 µM (active).

As for `CC(C)(C)S(=O)(=O)c1cnc2c(-c3ccc(F)cc3)cnn2c1N`, the AC50 was 11.2 µM (active).

On to `Cc1cc(C)n(Cc2ccc(NC(=O)c3ccc(COc4ccccc4Br)cc3)cc2)n1`, for which the AC50 was 3.98 µM (active). `COC(=O)[C@]1(C)CCC(c2ccc(C)cc2)=C(CC(=O)O)C1`: the activity, negative = inhibition is 11.9% [at 11.4 µM]. For `Cn1cc(-c2nc3cnc(N4CCNCC4)nc3n(-c3ccccc3)c2=O)c2ccccc21`, the AC50 entry is “inactive”. On the same count and under the same terms, to `Cc1cc(C)cc(-n2c(C)cc(C=C(C#N)C#N)c2C)c1` belongs 5.62 µM (active); to `CCOc1ccccc1NC(=O)C(=O)NCC1CCCN1CC` (stereo unspecified), “inactive”; to `O=c1c(-c2ccc(F)cc2)nc2cnc(N3CCOCC3)nc2n1Cc1cccs1`, “inactive”. Take `N#Cc1cccc(NC(=O)N2CC[C@@]3(CCCN(C(=O)c4ccco4)C3)C2)c1`: the AC50 result is “inactive”. Still for that read-out and setting: in the case of `CC(Sc1ccc2c(c1)OCCO2)C(=O)Nc1ncc(Cl)cc1Cl` (stereo unspecified) it was 2.82 µM (active). On the same count and under the same terms, in the case of `Cc1cc(C(F)(F)F)n2nc(-c3cnn(C)c3C(F)(F)F)cc2n1` it was 2.82 µM (active). With `C=CCNc1oc(/C=C/c2ccccc2)nc1C#N`, the AC50 was 4.47 µM (active).

On to `Nc1nc2c(C(=O)NCc3cccs3)nnn2c2cccc(Cl)c12`, for which the activity, negative = inhibition was 12.5% [at 11.4 µM]. On to `CN(C)C(=O)c1ccc(-c2nc(Nc3ccc(F)cc3)c3ccccc3n2)cc1`, for which the AC50 is 31.6 µM (active). Regarding `C[C@@H](CN(C)C)CN1c2ccccc2CCc2ccccc21`, the AC50 result is “inactive”. The same measure, in the same setting: to `Cc1ncc(N=Nc2ccccc2Cl)c(-c2ccccc2)n1` belongs 14.1 µM (active). Same read-out and setting: to `CCCn1nnc(NC(=O)c2ccc(-c3cccc(Cl)c3)o2)n1` belongs 20 µM (active); to `COc1ccc(/C(C)=N/NC(=O)c2ccc(N(C)C)cc2)cc1`, “inactive”. Take `CO[C@H]1[C@@H](OC(N)=O)[C@H](O)[C@@H](Oc2ccc3c(O)c(NC(=O)c4ccc(O)c(CC=C(C)C)c4)c(=O)oc3c2C)OC1(C)C`: the AC50 entry is “inactive”.

As to `Cc1[nH]nc(N2CCCCCC2)c1[N+](=O)[O-]`, the AC50 was 6.31 µM (active).

Consider `Cc1ccc(NC(=O)CCc2ccc(S(=O)(=O)NC3CCCCC3)cc2)cc1`, for which the AC50 is 15.8 µM (active). On to `O=C(CSCc1ccccc1)Nc1ccc(S(=O)(=O)N2CCOCC2)cc1`, for which the half-maximal activity concentration (AC50) is 17.8 µM (active). On to `COC(=O)c1cc(Br)c(=O)n(CCc2ccc(O)cc2)c1`, for which the AC50 was 3.55 µM (active).

On to `Cc1nc2c(C#N)c(C)[nH]n2c(=O)c1Cc1ccccc1`, for which the AC50 result is “inactive”. On the same count and under the same terms, to `C=CCc1ccccc1OC[C@H](O)CNC(C)C` belongs “inactive”; to `Cc1cccc2cc(=O)[nH]c(C)c12`, “inactive”.

For the molecule `C[C@@H](c1ccccc1)N1C(=O)[C@H]2[C@H]3[C@H](O)[C@H](O)C/C(=N/OCc4ccccc4)[C@@H]3CC[C@@H]2C1=O`, the activity, negative = inhibition is -24.2% [at 11.4 µM]. In the case of `COC(=O)N1CCC[C@@]2(CCN(C(=O)Nc3cccc(C#N)c3)C2)C1`, the AC50 result is “inactive”. Regarding `CCCCCC(=O)Nc1cc2[nH]c(=O)cc(COC)c2cc1C`, the AC50 entry was “inactive”. Consider `CCN(CC)CC[n+]1ccc2c(C)c3[nH]c4ccccc4c3c(C)c2c1`, for which the activity, negative = inhibition was 2.93% [at 11.4 µM]. Consider `O=C(CCN1CCN(CC(=O)Nc2ccccc2Cl)CC1)Nc1ccccc1F`, for which the AC50 was 2.51 µM (active).

Regarding `CC(C)n1nnnc1SCC(=O)NCCc1ccccc1`, the AC50 is 7.94 µM (active).

Turning to `COc1ccc2[nH]cc(CCNc3ccnc(-c4ccc5c(c4)OCO5)n3)c2c1`, the concentration at half-maximal activity (AC50) is 0.631 µM (active). Take `O=C(CSc1ccccn1)Nc1nc2ccc(Br)cc2s1`: the AC50 was 2 µM (active). On to `Cc1nn(-c2ccc(F)cc2)c(C)c1NS(=O)(=O)c1ccc2ccccc2c1`, for which the AC50 is 0.316 µM (active). Consider `CCCC[C@@H]1CN2[C@H](c3ccc(Br)cc3)[C@H](C)CC[C@H]2C(=O)O1`, for which the AC50 was 3.98 µM (active). In the case of `COc1cc2c(cc1NC(=O)c1cc(-c3cccnc3)nc3ccc(C)cc13)oc1ccccc12`, the half-maximal activity concentration (AC50) is 3.55 µM (active). With `CCOC(=O)c1c(C)c(C(=O)NCCN2CCOCC2)c(C)n1CC`, the AC50 entry is “inactive”. As to `c1ccc2c(c1)ncn2-c1ccc(-c2ccnc(-c3ccncc3)n2)cc1`, the half-maximal activity concentration (AC50) was 0.2 µM (active). `Cc1ccc[n+](CC(=O)c2cc3ccccc3oc2=O)c1`: the AC50 result is “inactive”. As to `c1cncc(-c2cc(NCc3cccs3)ncn2)c1`, the AC50 entry is “inactive”.

For `c1ccc(Nc2ncncc2-c2ccc3c(c2)OCO3)cc1`, the AC50 was 0.251 µM (active). As to `Cc1cccc(CNc2ccnc(-c3cccc(C#N)c3)n2)c1`, the AC50 was 2.51 µM (active).

`CC12CS(=O)(=O)CC1SC(=S)N2c1ccccn1` (stereo unspecified): the AC50 entry is “inactive”. On to `O=C(NCC1CCCO1)/C(=C\c1ccco1)NC(=O)c1ccccc1` (stereo unspecified), for which the AC50 entry was “inactive”. For `COc1cc(C2SCCCCCCCCCCSC(c3ccc(O)c(OC)c3)SCCCCCCCCCCS2)ccc1O` (stereo unspecified), the activity, negative = inhibition is 20.3% [at 11.4 µM]. With `CCNc1ncc2nc(C)c(=O)n(C)c2n1`, the AC50 result was “inactive”. The same measure, in the same setting: to `COCC(=O)N1CCC2(CCCN(c3ccncc3)C2)CC1` belongs “inactive”. On to `C/C=C\C1=C(CO)C(=O)C2O[C@]2(CC=C(C)C)C1=O` (stereo partly specified), for which the activity, negative = inhibition was -25.8% [at 11.4 µM]. Regarding `O=C(COc1cccc(NC(=O)c2cccc([N+](=O)[O-])c2)c1)c1ccc(Br)cc1`, the AC50 was 1.26 µM (active). The same measure, in the same setting: to `ON(CCc1ccncc1)Cc1ccccc1` belongs 0.316 µM (active). Still for that read-out and setting: to `CCOC(=O)c1[nH]c(C(=O)O)c(CCC(=O)OC)c1C` belongs “inactive”; to `COc1ccccc1NC(=O)CC1COc2ccccc2O1` (stereo unspecified), 7.08 µM (active).

For `N#Cc1ccc(C(=O)Nc2ccc(N3CCN(C(=O)c4ccco4)CC3)cc2)c(F)c1`, the AC50 entry is “inactive”. For `C[C@@](N)(Cc1ccc(O)cc1)C(=O)O`, the AC50 result is “inactive”. In the case of `CCCCCC(=O)N1CCCC(c2nc(-c3ccc(OC)cc3)no2)C1` (stereo unspecified), the AC50 was 7.08 µM (active).

As to `COC(=O)N1CCC2(CCCN(Cc3ccccc3)C2)CC1`, the AC50 entry is “inactive”. Take `CCCn1c(=O)c2c(ncn2C)n(CCC)c1=O`: the AC50 entry was “inactive”. As to `O=C(Cn1cnc2ccccc2c1=O)NCCC(=O)Nc1ccc2c(c1)OCCO2`, the AC50 result was “inactive”.

For the molecule `CCNc1ncc2nc(-c3ccccc3)c(=O)n(Cc3cccs3)c2n1`, the AC50 result was “inactive”. In the case of `COc1ccccc1C(=O)NC(=S)N1CCCc2ccccc21`, the concentration at half-maximal activity (AC50) is 2 µM (active). For the molecule `CCOc1cc(CNCCO)cc(Br)c1OCc1ccccc1Cl`, the AC50 was 7.08 µM (active). Take `O=C(N/N=C/c1ccc(O)cc1)c1ccc(COc2cc(Cl)ccc2Cl)o1`: the AC50 was 4.47 µM (active). `O=C(CSCc1ccccc1Cl)NNC(=O)c1ccccc1`: the concentration at half-maximal activity (AC50) is 5.01 µM (active). Regarding `Cn1cccc1C(=O)N1CCC2(CC1)CCN(c1cccc(-c3ccccc3)c1)CC2`, the AC50 entry was “inactive”. `O=S(=O)(O)c1ccc(N=Nc2ccc3c(S(=O)(=O)O)cccc3c2O)c2ccccc12`: the activity, negative = inhibition is -37.1% [at 11.4 µM].
